A short description of test [1]: Nuclear factor erythroid 2-related factor 2/antioxidant responsive element (Nrf2/ARE) small molecule agonists: qHTS cell viability counter screen in human keratinocytes (AID 1919968; active means well fitted curve in the direction sought with a large enough effect in the repeat runs; an effect the other way counts as inactive or inconclusive; further: nearly all actives have a fitted effect of over 55% in size; further: potency means the concentration at half of the fitted maximal effect). The essentials: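 Seed 1,500 KeratinoSens cells per well, then incubate 5 h at 37 C/5% CO2. Add compounds in DMSO and incubate 23 h. Add CellTiter-Fluor, wait 1 h and read fluorescence.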

In test [2] the target is KiSS-1 receptor (Homo sapiens) (UniProt Q969F8). The experiment in a line: Human kisspeptin (KISS1R) small molecule agonists, calcium flux assay in KISS1R-HEK293 cells (AID 1920064; active means well fitted curve in the direction sought with a large enough effect in the repeat runs; an effect the other way counts as inactive or inconclusive). In short, it runs like this: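 Cells plated and incubated 18 h; dye added, 1 h at 37 C; compounds in DMSO pinned in; signal read at 480/540 nm every second for 3 min. Each compound tested at 15 concentrations in triplicate.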

The nature of test [3]: G protein-coupled receptor (GPCR) small molecule agonists, calcium flux assay: HEK293 wild type cell line counter screen (AID 1920065). In short, it runs like this: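 Counter-screen of the Tox21 10K library for non-specific calcium release: dye-loaded cells received compounds in DMSO and were monitored by kinetic fluorescence (480/540 nm, 3 min). Fifteen concentrations, run in triplicate.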

Test [4] in a line: p53 small molecule agonists, cell-based qHTS assay with human liver microsomes (AID 1963577). Further: potency means the concentration at half of the fitted maximal effect.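 On activation: p53 response element beta-lactamase reporter cells with liver microsomes plus NADPH.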 The essentials:
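In this qHTS, p53 response-element beta-lactamase cells receive test compound together with a microsome/NADPH activating system (0.5 mg/mL final each) and are incubated 16 h at 37 C before LiveBLAzer fluorescence detection.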
Background: Quantitative high-throughput screening tests each substance at several concentrations.

Test [5] can be described thus: p53 small molecule agonists, cell-based qHTS assay with rat liver microsomes (AID 1963578). In short, it runs like this:
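Agonist mode in p53RE-bla reporter cells, with compounds co-incubated 16 h at 37 C alongside 0.5 mg/mL rat liver microsomes and 0.5 mg/mL NADPH (final), followed by a 2 h LiveBLAzer detection step.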

The nature of test [6]: p53 small molecule agonists, cell-based qHTS assay with human liver microsomes: qHTS cell viability counter screen (AID 1963579). Further: nearly all actives have a fitted effect of over 45% in size. Further: potency means the concentration at half of the fitted maximal effect. In short, it runs like this: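 Metabolically activated exposure: compounds, human liver microsomes and NADPH (0.5 mg/mL final apiece) were added to p53RE-bla cells seeded 5 h earlier, left 16 h at 37 C, and then assessed for viability by CellTiter-Glo luminescence.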

Test [7] in a line: p53 small molecule agonists, cell-based qHTS assay with rat liver microsomes: qHTS cell viability counter screen (AID 1963580). Further: nearly all actives have a fitted effect of over 45% in size. Further: potency means the concentration at half of the fitted maximal effect. In short, it runs like this: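 Viability is assessed in parallel with the p53 reporter read: HCT-116 p53RE-bla cells receive compounds plus rat microsomes and NADPH (0.5 mg/mL final apiece), incubate 16 h at 37 C, and then CellTiter-Glo luminescence is recorded.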

Test [8] can be described thus: p53 small molecule agonists, cell-based qHTS assay: qHTS cell viability counter screen (AID 1963581). Further: nearly all actives have a fitted effect of over 45% in size. The essentials:
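Cells: HCT-116 with p53 response element-driven beta-lactamase. Treatment: 16 h, 37 C, compounds in DMSO. Read: CellTiter-Glo luminescence after 30 min RT.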

Test [9] deals with 5-hydroxytryptamine receptor 2A (Homo sapiens) (UniProt P28223). Briefly: 5-hydroxytryptamine receptor 2A (HTR2A) small molecule antagonists, cell-based qHTS assay (AID 1963586). Further: nearly all actives have a fitted effect of over 45% in size. In short, it runs like this: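 Antagonist-mode intracellular calcium assay: DOI (4 nM) added after 5 min compound pre-incubation at room temperature to dye-loaded HTR2A-CHO cells. Fluorescence followed for 3 min, sampled every second.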

Test [10] shares this target. Briefly: 5-hydroxytryptamine receptor 2A (HTR2A) small molecule agonists, cell-based qHTS assay (AID 1963587). Further: nearly all actives have a fitted effect of over 30% in size. The essentials:
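CHO cells stably expressing human HTR2A, plated 18 h, loaded with calcium dye 1 h at 37 C. Agonist mode: compounds added and intracellular calcium fluorescence recorded kinetically for 2 min at 1 sec intervals.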

Test [11] deals with Muscarinic acetylcholine receptor M1 (Homo sapiens) (UniProt P11229). Briefly: Cholinergic receptor muscarinic 1 (CHRM1) small molecule antagonists, cell-based qHTS assay (AID 1963588). Further: nearly all actives have a fitted effect of over 40% in size. Further: potency means the concentration at half of the fitted maximal effect. In short, it runs like this:
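CHRM1-CHO calcium-flux assay, antagonist mode. Cells were seeded 18 h, dye-loaded 1 h at 37 C and given compound for 5 min at RT, then acetylcholine was added at 50nM. FDSS fluorescence was read 3 min; 15 concentrations, three runs.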

Test [12] shares this target. Briefly: Cholinergic receptor muscarinic 1 (CHRM1) small molecule agonists, cell-based qHTS assay (AID 1963589). Further: nearly all actives have a fitted effect of over 35% in size. In short, it runs like this: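 Agonist-mode qHTS in CHO cells stably carrying human muscarinic M1. Intracellular calcium is tracked by fluorescence every second after compound transfer; each compound runs at 15 concentrations in three independent runs.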

The nature of test [13]: cAMP Responsive Elements (CRE) small molecule agonists, cell-based qHTS assay (AID 1963590). In short, it runs like this:
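Agonist mode qHTS in CRE-bla HEK 293T cells: compounds dosed from DMSO for 3 h at 37 C/5% CO2, followed by LiveBLAzer B/G FRET substrate for 2 h at room temperature.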

The nature of test [14]: cAMP Responsive Elements (CRE) small molecule antagonists, cell-based qHTS assay (AID 1963591; active means well fitted inhibition curve with a large enough effect in the signal ratio in the repeat runs, not every such curve was filed as active; the % refers to the signal ratio). In short, it runs like this: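 Antagonist mode: test compounds are co-incubated with the adenylyl cyclase activator NKH477 (0.25 uM final) on CRE-bla HEK293T cells for 3 h at 37 °C, followed by LiveBLAzer substrate loading.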
Test [15] addresses Beta-2 adrenergic receptor (Homo sapiens) (UniProt P07550). The experiment in a line: Adrenergic beta2 receptor (ADRB2) small molecule antagonists, cell-based qHTS assay (AID 1963592). Further: series mostly up to about 92 µM; nearly all actives have a fitted effect of over 50% in size. The essentials:
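Cells (CHO, stable ADRB2 overexpression) incubated 18-20hr at 37C; compounds added from DMSO; agonist mix (1nM isoproterenol, 100uM IBMX, 25uM Ro-20-1724) added; 0.5hr RT; d2-cAMP and anti-cAMP-cryptate added; 1hr RT; 665/615 nm read.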

The target of test [16] is D(2) dopamine receptor (Homo sapiens) (UniProt P14416). Briefly: Dopamine D2 receptor (DRD2) small molecule agonists, cell-based qHTS assay (AID 1963594). Further: nearly all actives have a fitted effect of over 35% in size. The essentials:
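HEK293 cells stably expressing human DRD2, pre-treated with PDE inhibitor Ro20-1724 (0.1 mM final) and compound 10 min at room temperature, then stimulated with NKH477 (200nM […]) for 30 min. cAMP read by HTRF (665/620 nm).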

Test [17] shares this target. Briefly: Dopamine D2 receptor (DRD2) small molecule antagonists, cell-based qHTS assay (AID 1963595; active means well fitted inhibition curve with a large enough effect in the signal ratio in the repeat runs, with a control signal flat; the % refers to the signal ratio). In short, it runs like this: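 Stable D2 receptor HEK293 line, 24 h after seeding. Compound preincubated 10 min, then quinpirole (12 nM) with forskolin analogue NKH477 (200 nM), 30 min, room temperature. Detection by time-resolved FRET of cAMP.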
Test [18] addresses Gonadotropin-releasing hormone receptor (Homo sapiens) (UniProt P30968). The experiment in a line: Human gonadotropin-releasing hormone receptor (GnRHR) small molecule agonists, calcium flux assay in GnRHR-HEK293 cells (AID 1920063). Further: nearly all actives have a fitted effect of over 35% in size. The essentials:
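Cells: HEK293 stably expressing human GnRHR. Steps: overnight (18 h) culture, 1 h calcium dye loading at 37 C, compound addition, kinetic fluorescence read at 480/540 nm. Each compound tested at 15 concentrations in triplicate.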

Test [19] in a line: p53 small molecule agonists, cell-based qHTS assay (AID 1963582; active means well fitted activation curve with a large enough effect in the signal ratio in the repeat runs, not every such curve was filed as active; the % refers to the signal ratio). In short, it runs like this:
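Quantitative HTS in p53RE-bla cells: after a 5 h settling period, compounds delivered in DMSO were left on cells for 16 h at 37 C, and reporter induction was measured as fluorescence following 2 h substrate loading.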

Test [20] has as its target Beta-2 adrenergic receptor (Homo sapiens) (UniProt P07550). The experiment in a line: Adrenergic beta2 receptor (ADRB2) small molecule agonists, cell-based qHTS assay (AID 1963593). Further: potency means the concentration at half of the fitted maximal effect.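 On activation: CHO cells stably overexpressing human ADRB2.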 The essentials:
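CHO cells stably over-expressing ADRB2 were plated overnight at 37C, then dosed with compounds plus a stimulation mix containing 100uM IBMX and 25uM Ro-20-1724 for 0.5hr at room temperature. cAMP was measured by HTRF competition, 1hr.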

Values without a mark were called inactive. Results filed as inconclusive are left out. The source made the active and inactive calls. Unless noted, the call rests on the fitted dose curve.

Sequence of Gonadotropin-releasing hormone receptor (Homo sapiens) (P30968 whole entry, looked up): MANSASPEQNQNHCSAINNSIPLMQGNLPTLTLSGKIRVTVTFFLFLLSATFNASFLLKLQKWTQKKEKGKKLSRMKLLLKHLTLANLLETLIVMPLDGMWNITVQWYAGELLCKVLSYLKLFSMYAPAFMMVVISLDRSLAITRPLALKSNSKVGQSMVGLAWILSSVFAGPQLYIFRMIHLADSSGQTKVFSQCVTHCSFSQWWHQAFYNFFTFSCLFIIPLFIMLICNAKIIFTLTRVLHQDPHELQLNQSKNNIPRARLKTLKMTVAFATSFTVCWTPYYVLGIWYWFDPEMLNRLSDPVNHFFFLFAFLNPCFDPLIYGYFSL
Sequence of Beta-2 adrenergic receptor (Homo sapiens) (P07550 whole entry, looked up): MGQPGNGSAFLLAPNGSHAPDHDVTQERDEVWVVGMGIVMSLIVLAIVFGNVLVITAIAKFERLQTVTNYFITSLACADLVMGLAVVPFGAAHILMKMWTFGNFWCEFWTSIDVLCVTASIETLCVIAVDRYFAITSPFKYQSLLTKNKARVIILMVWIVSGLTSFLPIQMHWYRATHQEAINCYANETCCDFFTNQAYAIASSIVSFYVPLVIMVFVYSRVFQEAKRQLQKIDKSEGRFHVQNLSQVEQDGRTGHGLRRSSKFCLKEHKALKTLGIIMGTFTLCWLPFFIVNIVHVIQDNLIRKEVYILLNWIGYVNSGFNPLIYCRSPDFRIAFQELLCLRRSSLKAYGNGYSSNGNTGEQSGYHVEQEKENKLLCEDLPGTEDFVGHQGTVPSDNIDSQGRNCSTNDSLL
Sequence of Muscarinic acetylcholine receptor M1 (Homo sapiens) (P11229 whole entry, looked up): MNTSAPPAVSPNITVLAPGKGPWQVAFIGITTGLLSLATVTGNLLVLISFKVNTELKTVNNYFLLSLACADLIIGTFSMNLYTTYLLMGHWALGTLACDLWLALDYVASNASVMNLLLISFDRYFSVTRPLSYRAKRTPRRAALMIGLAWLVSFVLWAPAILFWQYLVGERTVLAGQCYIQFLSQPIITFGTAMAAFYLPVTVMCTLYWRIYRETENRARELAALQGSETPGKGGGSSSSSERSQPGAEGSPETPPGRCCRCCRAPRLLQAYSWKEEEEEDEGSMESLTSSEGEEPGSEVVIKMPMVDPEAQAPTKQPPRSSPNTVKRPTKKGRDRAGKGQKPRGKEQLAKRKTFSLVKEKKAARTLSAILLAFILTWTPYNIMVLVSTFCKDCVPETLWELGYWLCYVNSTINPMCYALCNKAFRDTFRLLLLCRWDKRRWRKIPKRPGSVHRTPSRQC
Sequence of KiSS-1 receptor (Homo sapiens) (Q969F8 whole entry, looked up): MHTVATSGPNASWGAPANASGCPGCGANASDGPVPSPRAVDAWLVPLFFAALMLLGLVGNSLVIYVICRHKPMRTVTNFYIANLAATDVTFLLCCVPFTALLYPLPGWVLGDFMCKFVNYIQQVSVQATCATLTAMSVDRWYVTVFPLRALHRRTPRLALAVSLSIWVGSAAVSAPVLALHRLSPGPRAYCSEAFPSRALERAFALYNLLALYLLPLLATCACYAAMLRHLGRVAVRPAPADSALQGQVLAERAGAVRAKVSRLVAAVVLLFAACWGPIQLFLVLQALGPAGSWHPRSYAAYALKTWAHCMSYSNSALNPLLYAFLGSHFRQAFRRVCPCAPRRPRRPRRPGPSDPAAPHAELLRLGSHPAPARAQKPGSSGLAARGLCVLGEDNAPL
Sequence of D(2) dopamine receptor (Homo sapiens) (P14416 whole entry, looked up): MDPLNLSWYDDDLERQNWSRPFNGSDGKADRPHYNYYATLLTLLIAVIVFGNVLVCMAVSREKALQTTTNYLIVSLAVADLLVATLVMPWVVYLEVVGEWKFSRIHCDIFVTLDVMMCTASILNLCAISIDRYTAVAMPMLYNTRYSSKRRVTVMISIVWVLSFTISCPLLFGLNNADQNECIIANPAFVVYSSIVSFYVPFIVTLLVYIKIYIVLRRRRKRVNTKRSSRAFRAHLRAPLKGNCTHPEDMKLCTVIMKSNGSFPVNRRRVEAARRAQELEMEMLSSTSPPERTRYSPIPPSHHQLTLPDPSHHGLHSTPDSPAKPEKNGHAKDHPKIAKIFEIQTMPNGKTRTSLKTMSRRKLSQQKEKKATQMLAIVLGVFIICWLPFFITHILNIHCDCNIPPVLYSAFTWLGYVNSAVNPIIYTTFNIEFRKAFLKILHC
Sequence of 5-hydroxytryptamine receptor 2A (Homo sapiens) (P28223 whole entry, looked up): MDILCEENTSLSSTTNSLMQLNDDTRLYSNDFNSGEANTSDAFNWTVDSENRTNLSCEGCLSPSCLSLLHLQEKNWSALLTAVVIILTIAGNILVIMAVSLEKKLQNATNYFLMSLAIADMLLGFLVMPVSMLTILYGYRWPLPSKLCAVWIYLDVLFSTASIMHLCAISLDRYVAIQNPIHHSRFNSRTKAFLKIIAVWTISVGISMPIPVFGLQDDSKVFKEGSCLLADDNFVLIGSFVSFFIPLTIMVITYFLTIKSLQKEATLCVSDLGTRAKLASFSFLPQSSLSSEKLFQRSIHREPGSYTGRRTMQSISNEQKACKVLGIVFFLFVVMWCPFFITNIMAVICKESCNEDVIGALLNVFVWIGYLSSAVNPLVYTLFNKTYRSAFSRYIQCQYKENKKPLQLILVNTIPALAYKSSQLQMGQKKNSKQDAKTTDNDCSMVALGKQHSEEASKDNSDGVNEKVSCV

As for `CC1(C)CON(Cc2ccccc2Cl)C1=O`, the Potency result in test [1], in test [2], in test [3], in [4], in test [5] and in test [6] was “inactive” each time. Further, the Potency entry in test [7], in test [8], in test [9], in test [10], in [11] and in test [12] was “inactive” throughout. The Potency entry in [13], in test [14], in [15], in test [16] and in [17] was “inactive” each time.
For `O=C(O)c1ccccc1C(=O)Nc1cccc2ccccc12`, the Potency entry in test [1], in test [18], in test [3], in test [5], in [6] and in test [7] was “inactive” each time. Also, the Potency result in test [8], in [19], in [9], in test [10], in [11] and in [12] was “inactive” throughout. Moreover, the Potency result in [13], in test [15], in test [16] and in [17] was “inactive” each time.
For the compound `CC(=O)OC(c1ccccc1)C(Cl)(Cl)Cl` (stereo not given), the Potency result in test [1], in [2], in test [3], in [4], in test [5] and in test [6] was “inactive” in each case. Further, the Potency entry in [7], in test [8], in test [19], in test [10], in test [11] and in test [12] was “inactive” throughout. Also, the Potency result in [15], in test [20], in test [16] and in test [17] was “inactive” throughout.
In the case of `O=C(O)CBr`, the Potency result in test [1], in test [2], in test [3], in [5], in [6] and in test [7] was “inactive” throughout. Further, the Potency result in test [8], in [19], in [9], in test [11], in test [12] and in test [13] was “inactive” each time. Further, the Potency result in [14], in [15], in test [16] and in [17] was “inactive” in each case.
In the case of `Clc1ccc(-c2ccc(Cl)c(Cl)c2Cl)c(Cl)c1Cl`, the Potency in [1] is 51.9 µM (active). For the same compound, the Potency result in test [3], in [4], in test [5], in test [6], in [7] and in test [8] was “inactive” throughout. For the same compound, the Potency result in test [9], in [10], in test [12], in [14], in [15] and in test [16] was “inactive” each time. Moreover, the Potency result in test [17] is “inactive”.
As to `CC1(C)C(/C=C(\Cl)C(F)(F)F)C1C(=O)OC(C#N)c1cccc(Oc2ccccc2)c1` (stereo not given), the Potency result in test [1], in test [3], in test [4], in [5], in test [6] and in test [8] was “inactive” each time. The Potency result in test [19], in test [10], in [12], in test [13], in [14] and in [15] was “inactive” throughout. The Potency result in test [16] and in [17] was “inactive” throughout.
With `Cc1cc(C)nc(Nc2ccccc2)n1`, the Potency entry in test [1], in [2], in [3], in test [4], in test [5] and in test [6] was “inactive” in each case. The Potency entry in test [7], in test [19], in test [9], in test [10], in [12] and in test [13] was “inactive” each time. The Potency entry in test [14], in [15] and in [16] was “inactive” in each case.
As for `CCCCCOC(=O)c1ccccc1C(=O)OCCCCC`, the Potency entry in test [1], in [18], in test [3], in test [5], in test [6] and in test [7] was “inactive” throughout. Further, the Potency result in [8], in [9], in test [10], in [12], in test [14] and in [15] was “inactive” in each case. Besides, the Potency entry in test [20], in test [16] and in [17] was “inactive” in each case.
Consider `CCCCCCCCc1ccc(O)cc1`, for which the Potency is 43.5 µM (active) in test [1], 36.6 µM (active) in test [6] and 48.8 µM (active) in test [7]. The Potency result in [2], in [3], in [4], in [13] and in test [15] was “inactive” each time.
For `CCOP(=S)(OCC)Oc1ncn(-c2ccccc2)n1`, the Potency entry in test [1], in test [2], in test [3], in test [6], in test [7] and in test [8] was “inactive” each time. Moreover, the Potency result in [19], in test [9], in test [10], in test [11], in [12] and in test [15] was “inactive” each time. Moreover, the Potency result in [16] and in test [17] was “inactive” in each case. Moreover, the Potency in [4] was 2.89 µM (active).
In the case of `C[C@]12CC[C@H]3[C@@H](CCC4=CC(=O)CC[C@@H]43)[C@@H]1CC[C@@H]2OC(=O)CCc1ccco1`, the Potency result in test [1], in test [2], in test [3], in test [4], in test [5] and in test [6] was “inactive” throughout. Further, the Potency result in [8], in [9], in [10] and in [12] was “inactive” in each case. Also, the results for the Potency in [11] and in [20] were 1.3 µM (active) and 2.98 µM (active), respectively.
Take `O=[N+]([O-])c1cccc(CCl)c1`: the Potency result in [1], in [2], in [3], in test [6], in [7] and in test [8] was “inactive” throughout. Moreover, the Potency entry in [10], in [11], in test [12], in [13], in test [15] and in test [16] was “inactive” in each case.

The record behind these values is PubChem BioAssay (Tox21).
